From the supplement of paper PMC10849652
About 8,800 targets were measured; listed, in parts, are those with a hit and a random draw of the rest. About 0.5% of all pairs of compound and target were hits.

What was measured:
Assay in all cases: log2 fold change, soluble protein after heating vs DMSO (PISA); higher = thermal stabilisation; K562 lysate, 10 uM; active = over 0.2 and 3.5 SD of the protein, either way, in both replicates (recomputed)
nilotinib = compound: Cc1cn(-c2cc(NC(=O)c3ccc(C)c(Nc4nccc(-c5cccnc5)n4)c3)cc(C(F)(F)F)c2)cn1 [nilotinib]
Outline: (§1)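 A 30 min treatment with 10 μM compound was applied to crude K562 extract at 1 mg/mL protein in PBS pH 7.4 with 1 mM MgCl2. Heating for 3 min spanned 48°C-58°C, after which aliquots were pooled, adjusted to 0.5% NP-40 at 4°C and spun at 21,000xg for 90 min. TMTpro 16plex LC-MS/MS of the supernatant, with channel sums equalised, gave values recorded as log-two fold change in thermal stability against solvent controls, from duplicates.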

[1] = compound: Cc1nc(Nc2n[nH]c3c2CN(C(=O)N[C@H](CN(C)C)c2ccccc2)C3(C)C)c2sccc2n1
Outline: as §1

dasatinib = compound: Cc1nc(Nc2ncc(C(=O)Nc3c(C)cccc3Cl)s2)cc(N2CCN(CCO)CC2)n1 [dasatinib]
Outline: as §1

[2] = compound: Cc1ncc(-c2ccnc(Nc3ccc(S(C)(=O)=O)cc3)n2)n1C(C)C
Outline: as §1

[3] = compound: Cn1cc(-c2ccc3c(c2)CCN3C(=O)Cc2cccc(C(F)(F)F)c2)c2c(N)ncnc21
Outline: as §1

quisinostat = compound: Cn1cc(CNCC2CCN(c3ncc(C(=O)NO)cn3)CC2)c2ccccc21 [quisinostat]
Outline: as §1

tipifarnib = compound: Cn1cncc1[C@@](N)(c1ccc(Cl)cc1)c1ccc2c(c1)c(-c1cccc(Cl)c1)cc(=O)n2C [tipifarnib]
Outline: as §1

[4] = compound: NC(=O)Nc1cc(-c2cccc(F)c2)sc1C(=O)N[C@H]1CCCNC1
Outline: as §1

[5] = compound: NC1(c2ccc(-c3nc4ccn5c(=O)[nH]nc5c4cc3-c3ccccc3)cc2)CCC1
Outline: as §1

[6] = compound: NCC(=O)Nc1ccc(-n2nc(C(F)(F)F)cc2-c2ccc3c(ccc4ccccc43)c2)cc1
Outline: as §1

vorinostat = compound: O=C(CCCCCCC(=O)Nc1ccccc1)NO [vorinostat]
Outline: as §1

silmitasertib = compound: O=C(O)c1ccc2c(c1)nc(Nc1cccc(Cl)c1)c1ccncc12 [silmitasertib]
Outline: as §1

[7] = compound: O=C1NC(=O)C(c2cnc3ccccn23)=C1c1cn2c3c(cc(F)cc13)CN(C(=O)N1CCCCC1)CC2
Outline: as §1

[8] = compound: NC(=O)c1cnc(N[C@@H]2CCCC[C@@H]2N)nc1Nc1cccc(-n2nccn2)c1
Outline: as §1

entospletinib = compound: c1cn2cc(-c3ccc4cn[nH]c4c3)nc(Nc3ccc(N4CCOCC4)cc3)c2n1 [entospletinib]
Outline: as §1

Measured: log2 fold change

PPP2R5C isoform 2 (UniProt Q13362)
inactive: nilotinib -0.028 | [1] 0.021 | dasatinib -0.02 | [2] -0.068 | [3] 0.028 | tipifarnib 0.028 | [4] -0.284 | [5] -0.051 | [6] -0.004 | vorinostat -0.12 | silmitasertib 0.015 | [7] 0.086
active: quisinostat 0.347

PPP2R5C isoform 4 (UniProt Q13362)
inactive: nilotinib -0.012 | [1] -0.005 | dasatinib 0.031 | [2] -0.002 | [3] 0.017 | quisinostat -0.126 | tipifarnib 0.021 | [4] 0.079 | [8] -0.013 | [5] -0.04 | [6] 0.075 | vorinostat 0.082 | silmitasertib -0.067 | [7] 0.074 | entospletinib -0.012

PRPF38A (UniProt Q8NAV1)
UniProt Q8NAV1, sequence (Q8NAV1 whole entry, looked up): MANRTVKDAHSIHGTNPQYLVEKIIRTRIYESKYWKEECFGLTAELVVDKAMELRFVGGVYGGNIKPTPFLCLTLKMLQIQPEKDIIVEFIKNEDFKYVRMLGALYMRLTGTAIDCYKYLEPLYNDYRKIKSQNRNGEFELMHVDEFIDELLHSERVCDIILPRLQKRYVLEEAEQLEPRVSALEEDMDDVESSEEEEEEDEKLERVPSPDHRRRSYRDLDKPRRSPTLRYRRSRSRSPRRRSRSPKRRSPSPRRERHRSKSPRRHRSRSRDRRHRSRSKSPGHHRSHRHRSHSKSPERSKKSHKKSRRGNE
active: quisinostat -0.452
inactive: nilotinib 0.076 | [1] 0.018 | dasatinib -0.055 | [2] -0.088 | [3] -0.001 | tipifarnib -0.016 | [4] 0.092 | [8] 0.003 | [5] 0.049 | [6] -0.059 | vorinostat -0.278 | silmitasertib 0.03 | [7] 0.03 | entospletinib 0.055

PPP1R11 (UniProt O60927)
UniProt O60927, sequence (O60927 whole entry, looked up): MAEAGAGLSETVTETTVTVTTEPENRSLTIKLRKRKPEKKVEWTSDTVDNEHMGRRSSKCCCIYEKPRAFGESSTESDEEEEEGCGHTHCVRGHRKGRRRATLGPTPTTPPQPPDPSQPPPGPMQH
inactive: nilotinib -0.03 | [1] 0.035 | dasatinib -0.051 | [2] 0.074 | [3] -0.055 | quisinostat -0.131 | tipifarnib -0.001 | [4] 0.01 | [8] -0.067 | [5] 0.078 | silmitasertib 0.034 | [7] 0.028 | entospletinib -0.029
active: vorinostat -0.31

PWP1 (UniProt Q13610)
inactive: nilotinib -0.016 | [1] 0.009 | dasatinib 0.065 | [2] 0.005 | [3] 0.048 | quisinostat 0.068 | tipifarnib 0.017 | [4] -0.005 | [8] -0.003 | [5] 0.036 | [6] -0.082 | vorinostat 0.139 | silmitasertib -0.033 | [7] 0.022 | entospletinib -0.003

PELO (UniProt Q9BRX2)
UniProt Q9BRX2, sequence (Q9BRX2 whole entry, looked up): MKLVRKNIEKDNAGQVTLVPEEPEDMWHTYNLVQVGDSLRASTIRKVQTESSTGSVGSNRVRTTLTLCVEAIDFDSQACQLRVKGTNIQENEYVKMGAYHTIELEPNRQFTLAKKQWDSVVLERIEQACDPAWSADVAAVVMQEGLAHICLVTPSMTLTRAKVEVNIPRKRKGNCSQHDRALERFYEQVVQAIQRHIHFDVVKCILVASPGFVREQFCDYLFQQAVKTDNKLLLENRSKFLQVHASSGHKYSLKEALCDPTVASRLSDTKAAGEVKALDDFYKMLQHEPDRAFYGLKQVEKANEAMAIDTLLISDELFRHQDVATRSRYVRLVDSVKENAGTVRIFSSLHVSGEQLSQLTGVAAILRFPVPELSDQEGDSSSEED
inactive: nilotinib 0.012 | [1] -0.025 | dasatinib 0.052 | [2] -0.026 | [3] 0.032 | quisinostat -0.022 | tipifarnib 0.007 | [4] 0.037 | [8] 0.018 | [5] -0.029 | [6] 0.021 | silmitasertib 0.058 | [7] 0.02 | entospletinib 0.006
active: vorinostat -0.495

PRG4 (UniProt Q92954)
inactive: nilotinib -0.092 | [1] 0.196 | dasatinib -0.028 | [2] 0.196 | [3] 0.024 | quisinostat -0.285 | tipifarnib 0.17 | [4] 0.057 | [8] -0.09 | [7] -0.145

PRADC1 (UniProt Q9BSG0)
inactive: nilotinib 0.1 | [1] -0.1 | dasatinib 0.019 | [2] -0.047 | [3] 0.053 | quisinostat -0.007 | tipifarnib 0.296 | [4] -0.031 | [8] -0.016 | [5] 0.013 | vorinostat 0.07 | silmitasertib -0.041 | [7] -0.012

PTPN7 isoform 3 (UniProt P35236)
UniProt P35236, sequence (P35236 whole entry, looked up): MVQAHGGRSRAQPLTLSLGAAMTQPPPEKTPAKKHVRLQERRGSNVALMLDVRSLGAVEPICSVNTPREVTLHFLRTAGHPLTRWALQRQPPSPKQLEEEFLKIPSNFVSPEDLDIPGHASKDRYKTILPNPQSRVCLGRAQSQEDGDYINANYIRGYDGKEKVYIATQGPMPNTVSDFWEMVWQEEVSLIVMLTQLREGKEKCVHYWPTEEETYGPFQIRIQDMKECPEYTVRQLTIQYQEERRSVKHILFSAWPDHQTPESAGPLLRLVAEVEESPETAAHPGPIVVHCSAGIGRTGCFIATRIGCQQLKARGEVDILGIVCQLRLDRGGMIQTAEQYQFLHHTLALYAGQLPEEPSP
inactive: nilotinib -0.03 | [1] 0.017 | dasatinib -0.088 | [2] -0.021 | [3] 0.064 | quisinostat 0.008 | tipifarnib 0.054 | [4] -0.006 | [8] -0.015 | [5] -0.043 | [6] 0.031 | silmitasertib 0.01 | [7] -0.044 | entospletinib -0.008
active: vorinostat -0.491

PDE4DIP isoform 4 (UniProt Q5VU43)
inactive: nilotinib -0.026 | [1] 0.004 | dasatinib 0.007 | [2] -0.015 | [3] -0.029 | quisinostat -0.083 | tipifarnib -0.032 | [4] -0.018 | [8] -0.034 | [5] -0.011 | [6] 0.077 | vorinostat 0.029 | silmitasertib -0.029 | [7] 0.057 | entospletinib -0.025

PGRMC1 (UniProt O00264)
UniProt O00264, sequence (O00264 whole entry, looked up): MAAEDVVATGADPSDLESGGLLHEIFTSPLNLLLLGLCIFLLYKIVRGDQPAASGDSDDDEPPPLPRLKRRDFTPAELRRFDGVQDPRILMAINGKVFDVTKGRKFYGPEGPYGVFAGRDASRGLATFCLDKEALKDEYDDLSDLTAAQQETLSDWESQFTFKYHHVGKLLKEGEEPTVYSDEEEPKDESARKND
inactive: nilotinib 0.028 | [1] 0.015 | dasatinib 0.026 | [2] -0.078 | [3] 0.012 | quisinostat 0.106 | tipifarnib 0.003 | [4] -0.059 | [8] 0.017 | [5] 0.056 | [6] -0.018 | vorinostat 0.113 | silmitasertib 0.017 | [7] 0.014 | entospletinib -0.02

PFKFB2 (UniProt O60825)
UniProt O60825, sequence (O60825 whole entry, looked up): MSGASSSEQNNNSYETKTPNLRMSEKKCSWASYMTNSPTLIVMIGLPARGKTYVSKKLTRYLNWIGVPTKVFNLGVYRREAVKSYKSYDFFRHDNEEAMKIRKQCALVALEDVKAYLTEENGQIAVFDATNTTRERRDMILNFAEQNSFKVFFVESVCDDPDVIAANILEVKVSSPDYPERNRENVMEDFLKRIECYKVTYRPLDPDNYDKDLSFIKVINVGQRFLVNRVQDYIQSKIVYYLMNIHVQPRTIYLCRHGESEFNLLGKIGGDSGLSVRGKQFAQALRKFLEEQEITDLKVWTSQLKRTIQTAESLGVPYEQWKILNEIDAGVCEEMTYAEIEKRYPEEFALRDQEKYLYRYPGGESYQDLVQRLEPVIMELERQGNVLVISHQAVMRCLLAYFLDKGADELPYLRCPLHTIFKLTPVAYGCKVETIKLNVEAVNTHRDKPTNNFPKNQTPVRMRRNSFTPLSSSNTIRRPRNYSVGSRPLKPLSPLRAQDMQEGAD
inactive: nilotinib -0.04 | [1] 0.011 | dasatinib 0.017 | [2] -0.043 | [3] 0.014 | quisinostat 0.024 | tipifarnib -0.011 | [4] -0.046 | [8] -0.003 | [5] -0.009 | [6] -0.007 | silmitasertib 0.033 | [7] 0.026 | entospletinib 0.018
active: vorinostat -0.39

PRKRA (UniProt O75569)
active: vorinostat -0.773
inactive: nilotinib 0 | [1] -0.001 | dasatinib -0.01 | [2] 0.034 | [3] 0.029 | quisinostat -0.058 | tipifarnib 0.016 | [4] 0.036 | [8] 0.012 | [5] -0.043 | [6] 0.023 | silmitasertib -0.022 | [7] 0.024 | entospletinib 0.041

POLB (UniProt P06746)
active: vorinostat -0.302
inactive: nilotinib 0.035 | [1] -0.013 | dasatinib 0 | [2] -0.026 | [3] 0.008 | quisinostat -0.028 | tipifarnib 0.002 | [4] 0.022 | [8] 0.012 | [5] -0.053 | [6] 0.027 | silmitasertib -0.106 | [7] -0.023 | entospletinib 0.022

PITRM1 isoform 2 (UniProt Q5JRX3)
UniProt Q5JRX3, sequence (Q5JRX3 whole entry, looked up): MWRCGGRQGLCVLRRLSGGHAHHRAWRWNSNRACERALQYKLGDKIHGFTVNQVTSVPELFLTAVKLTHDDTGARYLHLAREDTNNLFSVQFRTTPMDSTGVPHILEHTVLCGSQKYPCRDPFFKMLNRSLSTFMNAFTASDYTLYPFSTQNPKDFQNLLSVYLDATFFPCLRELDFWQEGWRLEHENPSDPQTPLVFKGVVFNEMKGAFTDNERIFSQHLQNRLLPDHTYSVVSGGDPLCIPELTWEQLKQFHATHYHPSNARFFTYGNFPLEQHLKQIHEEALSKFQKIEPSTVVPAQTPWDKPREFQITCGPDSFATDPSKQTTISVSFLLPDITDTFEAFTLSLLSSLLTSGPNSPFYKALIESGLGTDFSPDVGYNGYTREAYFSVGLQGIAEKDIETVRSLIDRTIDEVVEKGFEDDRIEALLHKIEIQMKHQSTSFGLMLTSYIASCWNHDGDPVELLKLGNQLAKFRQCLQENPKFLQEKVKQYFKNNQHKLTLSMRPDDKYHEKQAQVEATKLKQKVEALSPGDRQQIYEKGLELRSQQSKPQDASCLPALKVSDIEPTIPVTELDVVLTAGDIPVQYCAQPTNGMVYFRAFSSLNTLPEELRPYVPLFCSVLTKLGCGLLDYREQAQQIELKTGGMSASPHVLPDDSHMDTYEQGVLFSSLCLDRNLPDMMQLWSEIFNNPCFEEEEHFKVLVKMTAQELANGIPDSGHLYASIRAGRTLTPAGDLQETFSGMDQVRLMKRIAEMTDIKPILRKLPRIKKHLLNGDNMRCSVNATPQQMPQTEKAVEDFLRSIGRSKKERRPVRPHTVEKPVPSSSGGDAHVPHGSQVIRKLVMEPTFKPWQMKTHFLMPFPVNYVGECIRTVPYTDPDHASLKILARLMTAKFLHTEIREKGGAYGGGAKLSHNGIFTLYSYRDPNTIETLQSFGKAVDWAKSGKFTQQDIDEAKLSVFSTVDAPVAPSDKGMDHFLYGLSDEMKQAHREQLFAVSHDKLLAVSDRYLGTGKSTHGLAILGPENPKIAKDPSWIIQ
inactive: nilotinib 0.014 | [1] -0.035 | dasatinib 0.011 | [2] -0.021 | [3] -0.002 | quisinostat 0.021 | tipifarnib 0.013 | [4] 0.005 | [8] 0 | [5] -0.008 | [6] 0.003 | vorinostat 0.111 | silmitasertib 0.006 | [7] -0.011 | entospletinib 0.002

PWP2 (UniProt Q15269)
UniProt Q15269, sequence (Q15269 whole entry, looked up): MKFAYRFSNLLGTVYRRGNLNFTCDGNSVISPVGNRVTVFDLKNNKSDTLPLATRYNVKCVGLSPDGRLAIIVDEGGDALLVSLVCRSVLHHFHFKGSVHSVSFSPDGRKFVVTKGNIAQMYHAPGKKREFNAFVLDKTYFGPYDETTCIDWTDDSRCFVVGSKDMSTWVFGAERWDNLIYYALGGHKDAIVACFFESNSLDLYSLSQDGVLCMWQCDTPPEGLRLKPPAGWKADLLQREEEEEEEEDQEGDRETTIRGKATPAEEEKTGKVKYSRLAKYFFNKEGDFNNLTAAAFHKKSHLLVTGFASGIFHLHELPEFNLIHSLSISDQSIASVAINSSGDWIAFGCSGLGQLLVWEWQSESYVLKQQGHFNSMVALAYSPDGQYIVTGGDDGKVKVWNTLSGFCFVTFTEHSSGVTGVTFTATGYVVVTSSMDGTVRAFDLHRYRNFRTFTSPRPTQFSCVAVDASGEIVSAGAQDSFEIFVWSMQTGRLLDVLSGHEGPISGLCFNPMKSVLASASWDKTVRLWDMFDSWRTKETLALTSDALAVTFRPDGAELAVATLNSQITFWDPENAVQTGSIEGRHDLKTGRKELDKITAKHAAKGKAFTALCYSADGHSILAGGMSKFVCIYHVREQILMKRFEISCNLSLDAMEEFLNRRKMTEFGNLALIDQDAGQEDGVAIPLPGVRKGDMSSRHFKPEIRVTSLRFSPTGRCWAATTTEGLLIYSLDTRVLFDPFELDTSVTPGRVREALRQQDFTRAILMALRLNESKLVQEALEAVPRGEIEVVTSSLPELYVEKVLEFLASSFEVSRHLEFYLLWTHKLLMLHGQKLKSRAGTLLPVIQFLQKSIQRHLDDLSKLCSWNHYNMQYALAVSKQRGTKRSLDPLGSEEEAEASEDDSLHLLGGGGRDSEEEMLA
inactive: nilotinib 0.016 | [1] -0.006 | dasatinib -0.033 | [2] -0.032 | [3] -0.023 | quisinostat -0.056 | tipifarnib 0.004 | [4] 0.036 | [8] -0.022 | [5] 0.011 | [6] 0.007 | silmitasertib 0.029 | [7] -0.014 | entospletinib 0.019
active: vorinostat -0.547

PDCD4 (UniProt Q53EL6)
UniProt Q53EL6, sequence (Q53EL6 whole entry, looked up): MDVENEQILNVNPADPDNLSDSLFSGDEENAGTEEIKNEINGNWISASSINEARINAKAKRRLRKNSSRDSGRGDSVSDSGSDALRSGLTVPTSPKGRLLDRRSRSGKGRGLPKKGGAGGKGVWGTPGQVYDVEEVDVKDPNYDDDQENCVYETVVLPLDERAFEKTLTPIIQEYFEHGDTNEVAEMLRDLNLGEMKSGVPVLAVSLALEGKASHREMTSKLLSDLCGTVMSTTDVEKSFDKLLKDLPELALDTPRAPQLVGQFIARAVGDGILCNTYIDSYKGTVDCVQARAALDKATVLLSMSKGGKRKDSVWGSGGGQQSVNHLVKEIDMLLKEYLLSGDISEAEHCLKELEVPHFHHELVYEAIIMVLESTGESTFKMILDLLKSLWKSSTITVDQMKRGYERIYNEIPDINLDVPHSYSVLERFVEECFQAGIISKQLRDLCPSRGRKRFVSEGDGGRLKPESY
active: vorinostat -0.378
inactive: nilotinib 0.028 | [1] 0.019 | dasatinib -0.026 | [2] 0.035 | [3] 0.005 | quisinostat -0.044 | tipifarnib -0.008 | [4] -0.01 | [8] 0.009 | [5] -0.013 | [6] 0.004 | silmitasertib 0.014 | [7] 0.003 | entospletinib 0.038

PUF60 (UniProt Q9UHX1)
inactive: nilotinib -0.006 | [1] -0.002 | dasatinib -0.025 | [2] 0.011 | [3] -0.017 | quisinostat 0.073 | tipifarnib 0.016 | [4] -0.017 | [8] -0.001 | [5] 0.021 | [6] -0.007 | vorinostat 0.15 | silmitasertib -0.029 | [7] 0.002 | entospletinib 0.002

PRRC2A (UniProt P48634)
inactive: nilotinib -0.044 | [1] 0.01 | dasatinib 0.004 | [2] 0.002 | [3] -0.003 | quisinostat 0.015 | tipifarnib -0.036 | [4] 0.059 | [8] -0.011 | [5] 0.02 | [6] 0.012 | vorinostat 0.108 | silmitasertib -0.026 | [7] -0.018 | entospletinib -0.003

PIP5K1A (UniProt Q99755)
inactive: nilotinib -0.091 | [1] 0.011 | dasatinib -0.137 | [2] -0.082 | [3] 0.033 | quisinostat -0.165 | tipifarnib 0.032 | [4] 0.034 | [8] -0.041 | [5] 0.01 | vorinostat -0.014 | silmitasertib -0.033 | [7] 0.047

PPIC (UniProt P45877)
UniProt P45877, sequence (P45877 whole entry, looked up): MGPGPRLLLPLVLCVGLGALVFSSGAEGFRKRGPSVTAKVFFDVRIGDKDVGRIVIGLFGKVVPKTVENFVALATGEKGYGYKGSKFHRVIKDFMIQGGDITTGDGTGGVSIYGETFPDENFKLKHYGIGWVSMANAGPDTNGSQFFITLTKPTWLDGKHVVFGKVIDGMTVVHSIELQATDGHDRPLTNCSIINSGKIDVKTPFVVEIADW
inactive: nilotinib -0.112 | [1] 0.069 | dasatinib 0.037 | [2] -0.02 | [3] -0.036 | quisinostat -0.063 | tipifarnib 0.145 | [4] 0.206 | [5] -0.045 | [6] 0.12 | vorinostat 0.044 | silmitasertib 0.021 | [7] 0.262

PIR (UniProt O00625)
UniProt O00625, sequence (O00625 whole entry, looked up): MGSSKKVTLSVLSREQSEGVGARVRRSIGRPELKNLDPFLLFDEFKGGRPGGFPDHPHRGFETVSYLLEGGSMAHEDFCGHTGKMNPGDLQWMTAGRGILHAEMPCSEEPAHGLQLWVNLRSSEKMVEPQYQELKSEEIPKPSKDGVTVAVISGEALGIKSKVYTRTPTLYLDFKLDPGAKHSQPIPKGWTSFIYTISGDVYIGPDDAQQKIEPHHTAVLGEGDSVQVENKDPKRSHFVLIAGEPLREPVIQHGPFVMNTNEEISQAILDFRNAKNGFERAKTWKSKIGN
inactive: nilotinib 0.011 | [1] -0.011 | dasatinib 0.027 | [2] 0.012 | [3] 0.023 | quisinostat 0.011 | tipifarnib 0.005 | [4] 0.02 | [8] -0.009 | [5] -0.046 | [6] 0.015 | vorinostat 0.035 | silmitasertib -0.049 | [7] -0.013 | entospletinib -0.035
